Results filed as inconclusive are left out. Where a call stands in place of a potency, no number is given. Values without a mark were called inactive. Active and inactive are the calls of the source. The call rests on the fitted dose curve; in most records, active means well fitted cell-killing curve with a large enough effect in the repeat runs; inconclusive means weak or mixed curves, or effect the other way; inactive means flat fitted curve, though single readings scatter.
Columns and labels:
[1] = cAMP Responsive Elements (CRE) small molecule antagonists, cell-based qHTS assay: qHTS cell viability counter screen (AID 2060913); further: nearly all actives have a fitted effect of over 40% in size
Procedure, shortened: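 CRE-bla HEK293T cells (2,000/well, 18 h) given compound plus NKH477 0.25 uM final for 3 h at 37C; viability counter-screen by CellTiter-Glo luminescence in same wells after 30 min.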

[2] = cAMP Responsive Elements (CRE) small molecule agonists, cell-based qHTS assay: qHTS cell viability counter screen (AID 2060914);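 further: viability read after 3 h of compound exposure; nearly all actives have a fitted effect of over 50% in size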
Procedure, shortened: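 CRE-bla HEK293T cells in 10% dialyzed FBS medium were exposed to compounds for 3 h at 37C after 18 h plating. CellTiter-Glo was then added in the same wells, and luminescence was read after 30 min at room temperature.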

COc1ccc2cc(CCC(C)=O)ccc2c1
Potency [1]: inactive
Potency [2]: inactive

Cc1ccc(Cl)c(N)c1Cl
Potency [1]: inactive
Potency [2]: inactive

Cc1ccc2c(c1)C(=O)OC2=O
Potency [1]: inactive
Potency [2]: inactive

CCN1CCN(c2cc(-c3ccc(F)cc3)c3c(n2)CCCCCC3)CC1
viability change, negative = cytotoxic [1]: -3.64% [at 18.9 µM]
activity change, negative = cytotoxicity [2]: -20.1% [at 18.9 µM]

CC(=O)OC1CCCCC1C(C)(C)C (stereo not given)
Potency [1]: inactive
Potency [2]: inactive

O=C(N/N=C/c1ccc([N+](=O)[O-])o1)c1ccc(O)cc1
Potency [1]: inactive
Potency [2]: inactive

O=c1[nH]cnc2c1ncn2[C@H]1CC[C@@H](CO)O1
Potency [1]: inactive
Potency [2]: inactive

CC(C)N(c1ccccc1)C(C)C
Potency [1]: inactive
Potency [2]: inactive

OCCOc1cccc(OCCO)c1
Potency [1]: inactive
Potency [2]: inactive

CN(C)CCN(Cc1ccccc1)c1ccccn1
Potency [1]: inactive
Potency [2]: inactive

Cc1ccc(C(C)C)cc1
Potency [1]: inactive
Potency [2]: inactive

CC(C)c1cccc(O)c1
Potency [1]: inactive
Potency [2]: inactive

O=C(O)c1cc(Cl)cc(Cl)c1
Potency [1]: inactive
Potency [2]: inactive

COC(=O)c1cc(Cl)ccc1OC
Potency [1]: inactive
Potency [2]: inactive

CC(C(=O)O)c1ccc2c(c1)CC(=O)c1ccccc1S2 (stereo not given)
Potency [1]: inactive
Potency [2]: inactive

CCCCS(=O)(=O)N[C@@H](Cc1ccc(OCCCCC2CCNCC2)cc1)C(=O)O
Potency [1]: inactive
Potency [2]: inactive

COc1ccccc1[N+](=O)[O-]
Potency [1]: inactive
Potency [2]: inactive

Nc1ccc(S(=O)(=O)Nc2ccccc2)cc1
Potency [1]: inactive
Potency [2]: inactive

CC(C)Cc1ccc(C(C)C(=O)O)cc1 (stereo not given)
Potency [1]: inactive
Potency [2]: inactive

CC(=O)OCC1=C(C(=O)O)N2C(=O)[C@@H](NC(=O)Cc3cccs3)[C@H]2SC1
Potency [1]: inactive
Potency [2]: inactive

From PubChem BioAssay (Tox21)
